Source: PubChem BioAssay AID540254 (Southern Research Specialized Biocontainment Screening …, 2011)
Among all 1,800 compounds or so, fewer than 10 were called active. The list is a sample of the results. Measured potencies and affinities stand elsewhere. Unmarked numbers belong to inactive results. How the calls were made is not given here.

Assay: antiviral activity against H1N1 influenza, dose response, cell-based, strain KY180 (AID 540254)
Details: H1N1 KY180 influenza antiviral cell-based screen; series mostly up to 40 µM; inhibition: at the top concentration

SMILES	inhibition [%]
O=C(Nc1nc(-c2ccccn2)cs1)C1COc2ccccc2O1 (configuration not stated)	-1.68
CC(=O)N/N=C(\C)c1cccc(NC(=O)c2cccs2)c1	0
O=C(Nc1nc2c(s1)CCCC2)C1COc2ccccc2O1 (configuration not stated)	-1.12
Cn1c(=O)c2[nH]c(NN=Cc3ccc(Br)cc3)nc2n(C)c1=O	-1.47
COc1ccc(C(=O)NC(=S)NNC(=O)c2cnccn2)cc1OC	0.25
COC(=O)c1ccccc1NC1=C/C(=N\S(=O)(=O)c2ccc(C(=O)O)cc2)c2ccccc2C1=O	-2.51
CCNC(=S)NNC(=O)c1ccccn1	1.27
O=c1c2ccccc2ncn1Cc1ccco1	0.5
Oc1c(CN2CCCCC2)ccc2cccnc12	-2.01
COCc1cc(C)nc(SCC(=O)Nc2ccc3c(c2)n(C)c(=O)n3C)c1C#N	-0.56
Nc1ccccc1C(=O)NCc1ccc(Cl)cc1	-1.27
Nc1nc(SCc2ccc([N+](=O)[O-])cc2)nc2nc3c(cc12)CCCC3	1.97
CCN(CC)CCNc1nc2cc(OC)c(OC)cc2c2nc(-c3ccccc3)nn12	-5.15
Cc1cc(N(C)N)nc(NC(=O)NS(=O)(=O)c2ccccc2Cl)n1	-0.5
Cn1cc(S(=O)(=O)Nc2ccc(Br)cc2F)c(=O)n(C)c1=O	1.97
O=C(NCC1CCCO1)C(=O)N/N=C/c1cc(Cl)ccc1O (configuration not stated)	1.27
O=C(NCCCN1CCOCC1)C(=O)N/N=C/c1ccccc1O	0
Cc1ccc(OCCn2c(C3CC(=O)N(Cc4ccccc4)C3)nc3ccccc32)cc1 (configuration not stated)	-2.51
CCOC(=O)c1cnc(-n2[nH]c(C)c(Cc3ccccc3)c2=O)[nH]c1=O	0.56
Cc1ccc(C(c2nnnn2Cc2cccs2)N2CCN(Cc3ccc4c(c3)OCO4)CC2)cc1 (configuration not stated)	-2.95
COc1cc(/C=C2\SC(c3ccccc3)=NC2=O)cc(Cl)c1O	0.56
COC(=O)C1CCN(C(=O)Cc2ccc(C)cc2)CC1	0.5
COc1ccc(Cc2nnc(N/N=C/c3ccc(O)cc3)[nH]c2=O)cc1OC	-1.51

SMILES	inhibition [%]
CC1CC(=O)N(C)c2ccc([N+](=O)[O-])cc2N1 (configuration not stated)	1.12
O=C(c1cc2ccccc2o1)N1CCCCCC1	2.01
COc1cc(OC)cc(C(=O)NC(=S)NNC(=O)c2cnccn2)c1	-1.68
CC1CCCC(C)N1c1nnc(NC(=O)Cn2c(=O)oc3ccccc32)s1 (configuration not stated)	-1.97
Fc1ccc(-[n+]2nc(Nc3ccccc3)sc2-c2c(Cl)cccc2Cl)cc1	-2.01
CC1NC(=O)NC1CCCCCC(=O)Nc1ccc(F)cc1 (configuration not stated)	1.57
CCc1nnc(SCC(=O)N2CCc3ccccc32)n1CC	2.46
O=C(CNCc1ccccn1)Nc1cc(S(=O)(=O)N2CCCCC2)ccc1Cl	0
Cc1nc2sccn2c(=O)c1S(=O)(=O)N1CCN(c2ccc(F)cc2)CC1	4.25
O=C1NC(c2ccccn2)Nc2sc3c(c21)CCC3 (configuration not stated)	-1.47
COc1cccc(/C=N/NC(=O)CCCC(=O)NC2CCCCC2)c1	1.47
CCOC(=O)Cn1c(=O)oc2cc(S(=O)(=O)NCc3ccccn3)ccc21	-0.67
COc1cccc(C2c3c(oc4ccc(Cl)cc4c3=O)C(=O)N2c2cc(C)on2)c1OC (configuration not stated)	-1.57
CC(/C=N/NC(=O)c1ccc(Cn2cc([N+](=O)[O-])cn2)o1)=C\c1ccccc1	1.97
CCOc1ccc(C(=O)NCCn2cc(SCC(=O)Nc3cc(C)on3)c3ccccc32)cc1	0.56
O=C(N/N=C/c1ccc([N+](=O)[O-])cc1)c1ccccc1OCc1ccccc1	-1.01
CC(=O)Cc1nsc(NC(=O)c2ccc(-c3cc(C(F)(F)F)ccc3Cl)o2)n1	-0.56
CCCCC(=O)NC(c1ccc(N(C)C)cc1)c1ccc2cccnc2c1O (configuration not stated)	0
CC(C)COC(=O)c1ccc2c(c1O)C(=O)c1ccccc1C2=O	-1.12
O=C(CSc1ccccc1)Nc1nnc(/C=C/c2ccccc2)s1	0.25
CCOC(=O)CCSCC(=O)Nc1nnc(C)s1	1.27
COc1ccc(C(CNC(=O)CN2C(=O)NC3(CCCC3)C2=O)N(C)C)cc1 (configuration not stated)	4.02
COc1ccc(C(=O)COC(=O)CN2CC(=O)Oc3ccccc32)cc1Br	-1.97

SMILES	inhibition [%]
O=C(NC1CCCC1)C(c1cccnc1)N(C(=O)c1csnn1)c1ccccc1Cl (configuration not stated)	0.22
CCOC(=O)C1=C(C)N(C)C(C)=C(C(=O)OCC)C1c1ccncc1	13.2
O=[N+]([O-])c1ccc(CSc2ccc(-c3ccccn3)nn2)cc1	-1.01
O=C(NN=C1CCCCCC1)c1cccs1	2.53
CCOC(=O)C1CCN(c2c(NC3CCCCCCC3)c(=O)c2=O)CC1	-1.12
CC(C)C(=O)N(c1cc2sc(=O)oc2c2ccccc12)S(=O)(=O)c1cccs1	-1.27
CN1C(=O)/C(=C\c2cc(N=Nc3ccccc3)ccc2O)SC1=S	-0.25
CCCC(=O)OC(C(=O)Nc1cc(C(F)(F)F)ccc1Cl)c1ccccc1 (configuration not stated)	0
Cc1ccccc1-c1nc(CN2CCC(C(=O)N3CCC(C(N)=O)CC3)CC2)c(C)o1	7.38
O=C(O)c1ccc(-n2nnnc2Oc2cccc3cccnc23)cc1	1.51
Cc1ccc(NC(=O)C2CCCN(c3ncccn3)C2)cc1F (configuration not stated)	-0.5
CN(C)S(=O)(=O)c1cccc(NC(=O)CNCc2ccccn2)c1	1.97
COc1ccc(C)cc1NC(=O)CSc1ccc(-c2ccccn2)nn1	-1.27
COc1ccc(N2CCN(CCCNS(=O)(=O)c3ccc4c(c3)oc(=O)n4C)CC2)cc1	1.27
COc1ccc(N2CCN(CCCNC(=O)c3cc4sccc4n3C)CC2)cc1	0
COc1ccc(N2CCN(C(=O)c3cccc(Cn4cc(Cl)cn4)c3)CC2)cc1	-2.53
COc1ccccc1-c1c(C)nn2c(N3CCN(Cc4ccccc4)CC3)cc(C)nc12	-5.59
Cc1ccc(C)c(N=Nc2nc3ccccc3n2C)c1	-0.25
NS(=O)(=O)c1ccc(NC(=O)Nc2ccc3c(c2)OCO3)cc1	0
COc1ccc(/C=N\NC(=O)c2cc(O)c(O)c(O)c2)cc1COc1ccc(C(=O)OCC(C)C)cc1	-1.01
Cc1ccc(-c2csc(NC(=O)c3cccc(N4C(=O)CCC4=O)c3)n2)o1	-0.25
Cc1cc2cc(CNC(=O)c3ccc(S(=O)(=O)N4CCCC4)cc3)ccc2n1C	1.97
Cc1cc(C)c(NN=c2c(=O)c3ccccc3c2=O)c(C)c1	-0.56

SMILES	inhibition [%]
COCc1cc(=O)[nH]c(Nc2nc3ccc(C)cc3o2)n1	-2.53
O=C(CCCN1C(=O)c2ccccc2C1=O)Nc1sc2c(c1C(=O)NCc1ccco1)CCC2	0.56
Cc1ccc(-c2nc3ncccn3c2Nc2ccc3c(c2)OCO3)o1	9.17
O=[N+]([O-])c1cc(/C=N/N/C(=N/c2ccccn2)c2ccccn2)ccc1O	0
O=[N+]([O-])c1cc2no[n+]([O-])c2cc1N1CCCCC1	-1.97
CCOc1ccc(C(=O)N/N=C/c2cccc3cccnc23)cc1	-4.25
Cc1nc2ccc(S(=O)(=O)Nc3cccc(-c4nc5cccnc5s4)c3C)cc2s1	0
COc1cc(C2CC(=O)Oc3c(C(CCN4CCCC(C)C4)c4ccc(N(C)C)cc4)c(OC)cc(OC)c32)cc(OC)c1OC (configuration not stated)	-2.46
CCOc1cc2c(cc1OCC)-n1cccc1C(c1ccc(C(C)C)cc1)NC2 (configuration not stated)	0
Cc1ccccc1NC(=S)N(CCN(C)C)C(C)c1ccccn1 (configuration not stated)	6.16
CSc1cccc(NC(=S)N(CCN(C)C)C(C)c2ccccn2)c1 (configuration not stated)	29
O=C(Cn1cc(SCc2ccc(Cl)cc2)c2ccccc21)N1CCOCC1	0
O=C1C(NS(=O)(=O)c2ccc(Br)cc2)=C(N2CCCCC2)C(=O)c2ccccc21	-2.53
CCN(CC)C(=O)CCc1nc2sc3c(c2c(=O)[nH]1)CCCC3	0
O=C(CN1CCN(Cc2cccc(Cl)c2)C1=O)NCc1ccccn1	2.46
Cc1ccc(Cl)c(NC(=O)COC(=O)CNS(=O)(=O)/C=C/c2ccccc2)c1Cl	1.27
CC(C)C(=O)N(c1ccc2oc(=O)sc2c1)S(=O)(=O)c1ccccc1	-1.01
CC(=NNC(=S)N1CCC1)c1ccccn1	-2.46
COc1ccccc1C(CCNCc1ccc(N(C)C)cc1)c1ccc(OC(C)C)cc1 (configuration not stated)	-1.27
CSC1=NC(C)(C)CC2(C)Nc3ccccc3N12 (configuration not stated)	11.4
Cc1cccn2cc(CCNS(=O)(=O)c3ccc4c(c3)OCCO4)nc12	-1.27
Cc1cc(C(=O)N/N=C/c2cc([N+](=O)[O-])ccc2O)c2ccccc2n1	-1.01
CC(C)(C)c1nnc(N/N=C/c2cc(Br)ccc2O)n(N)c1=O	0
